Experimental data taken from PubChem BioAssay (NCI).
This is part of a sample that, as a whole, favours compounds with a hit. Of some 79,000 tested, about 15% had one in any assay. Active and inactive are the calls of the source. Cut-off read from the data, not from the text of the source: active = growth inhibition above about 70%; inactive = the rest.

Columns and labels:
[1] = NCI Yeast Anticancer Drug Screen. Data for the rad52 strain (AID 147);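 note: 0% = growth of vehicle-treated control cultures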; conditions: S. cerevisiae rad52 mutant growth inhibition, hits give high values
Outline: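 Read-out: growth inhibition versus vehicle-treated controls. Cells were a DNA repair-deficient yeast strain treated with compounds.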

[2] = NCI Yeast Anticancer Drug Screen. Data for the rad50EPP+ strain (AID 151);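 note: 0% = growth of vehicle-treated control cultures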; conditions: S. cerevisiae rad50 mutant strain, hits give high values
Outline: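 Growth inhibition read against vehicle controls in rad50EPP+ yeast, a strain altered in DNA damage repair, after compound exposure.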

[3] = NCI Yeast Anticancer Drug Screen. Data for the rad50 strain (AID 155);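 note: 0% = growth of vehicle-only cultures of the same strain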; conditions: S. cerevisiae rad50 strain growth inhibition, hits give high values
Outline: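 Vehicle-treated cultures provide the reference for the growth inhibition reported for compound-exposed, repair-deficient yeast.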

[4] = NCI Yeast Anticancer Drug Screen. Data for the mec2-1 strain (AID 157); conditions: S. cerevisiae mec2-1 strain, hits give high values
Outline: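 Yeast mec2-1 mutant treated with compound. Readout: growth inhibition vs vehicle controls.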

[5] = NCI Yeast Anticancer Drug Screen. Data for the rad14 strain (AID 159);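 note: 0% = growth of vehicle-treated control cultures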; conditions: S. cerevisiae rad14 strain growth inhibition, hits give high values
Outline: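 Inhibition of growth is reported for a repair-deficient yeast mutant following compound treatment, calculated relative to cultures that received vehicle.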

[6] = NCI Yeast Anticancer Drug Screen. Data for the sgs1 mgt1 strain (AID 161);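 note: 0% = growth of cultures given vehicle only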; conditions: S. cerevisiae sgs1 mgt1 strain, hits give high values
Outline: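 Inhibition of yeast growth, normalised to vehicle-treated controls, is reported for a strain bearing genetic alterations in DNA damage repair.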

[7] = NCI Yeast Anticancer Drug Screen. Data for the CLN2oe strain (AID 163);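 note: 0% = growth of vehicle-only control cultures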; conditions: S. cerevisiae CLN2oe strain, hits give high values
Outline: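 Read-out: yeast growth inhibition, expressed relative to vehicle-only controls. The strain bears an engineered cell-cycle alteration.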

[8] = NCI Yeast Anticancer Drug Screen. Data for the cln2 rad14 strain (AID 165);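 note: 0% = growth equal to vehicle treated cultures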; conditions: S. cerevisiae cln2 rad14 strain, hits give high values
Outline: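 cln2 rad14 yeast strain; compound exposure; growth inhibition read vs vehicle controls.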

[9] = NCI Yeast Anticancer Drug Screen. Data for the bub3 strain (AID 167); conditions: S. cerevisiae bub3 mutant strain, hits give high values
Outline: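 Mutant yeast screening strain plus compound; vehicle-treated cultures serve as the 0% inhibition reference.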

[10] = NCI Yeast Anticancer Drug Screen. Data for the wt2 strain (AID 169); conditions: S. cerevisiae wt2 strain growth inhibition, hits give high values
Outline: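 Read-out: growth inhibition versus vehicle-treated control cultures after compound exposure of the yeast strain.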

[11] = NCI Yeast Anticancer Drug Screen. Data for the mlh1 strain (AID 171);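 note: 0% = growth of vehicle-treated control cultures of the same strain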; conditions: S. cerevisiae mlh1 strain growth inhibition, hits give high values
Outline: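 Read-out: growth inhibition versus vehicle controls. Strain: engineered yeast with a defined DNA repair or cell cycle defect, compound-treated.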

[12] = NCI Yeast Anticancer Drug Screen. Data for the mlh1 rad18 strain (AID 175); conditions: S. cerevisiae mlh1 rad18 strain growth inhibition, hits give high values
Outline: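 Yeast w/ defined DNA-repair lesions; compound exposure; growth vs vehicle controls → % inhibition.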

[13] = NCI Yeast Anticancer Drug Screen. Data for the wt1 strain (AID 149);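 note: 0% = growth of vehicle-treated wt1 cultures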; conditions: S. cerevisiae wt1 strain (SPY 50644) growth inhibition, hits give high values
Outline: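 Each compound is tested on wt1 yeast and the loss of growth versus vehicle gives the inhibition value.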

[14] = NCI Yeast Anticancer Drug Screen. Data for the mgt1 strain (AID 153); conditions: S. cerevisiae mgt1 mutant growth inhibition, hits give high values
Outline: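 mgt1 yeast grown with test compound; read-out is growth inhibition versus vehicle-treated cultures.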

[15] = NCI Yeast Anticancer Drug Screen. Data for the sgs1 strain (AID 173);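 note: 0% = growth of vehicle-only control cultures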; conditions: S. cerevisiae sgs1 mutant, hits give high values
Outline: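 Read-out: yeast growth inhibition relative to vehicle controls, following compound exposure of a strain with a defined DNA repair/cell cycle alteration.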

[16] = NCI Yeast Anticancer Drug Screen. Data for the rad18 strain (AID 177); conditions: S. cerevisiae rad18 mutant growth inhibition, hits give high values
Outline: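 Readout: growth inhibition vs vehicle controls. Cells: genetically altered yeast strain, DNA repair defect.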

[17] = at 5.0 µM (retest, dose inferred, filed as 0.5)
[18] = at 50.0 µM (retest, dose inferred, filed as 5.0)

Measured: growth inhibition

Nc1ccccc1C(=O)OCCc1ccccc1
inactive: [1]; at 1.2 µM -9% | [1]; at 3.7 µM -4% | [1]; at 11.0 µM -21% | [1]; at 33.0 µM -3% | [2]; at 1.2 µM -23% | [2]; at 3.7 µM -9% | [2]; at 11.0 µM 13% | [2]; at 33.0 µM 22% | [3]; at 1.2 µM -3% | [3]; at 3.7 µM -7% | [3]; [17] 36% | [3]; at 11.0 µM -31% | [3]; at 33.0 µM 13% | [4]; at 1.2 µM -8% | [4]; at 3.7 µM -4% | [4]; [17] 38% | [4]; at 11.0 µM -6% | [4]; at 33.0 µM 13% | [4]; at 50.0 µM 48.1% | [5]; at 1.2 µM -19% | [5]; at 3.7 µM -10% | [5]; at 11.0 µM -21% | [5]; at 33.0 µM -12% | [6]; [17] -17% | [6]; at 50.0 µM 68% | [7]; at 1.2 µM 19% | [7]; at 3.7 µM 17% | [7]; at 11.0 µM 14% | [7]; at 33.0 µM -1% | [8]; [17] 62% | [8]; at 50.0 µM 44.5% | [9]; at 1.2 µM -10% | [9]; at 3.7 µM 0% | [9]; [17] 12% | [9]; at 11.0 µM -1% | [9]; at 33.0 µM 5% | [10]; at 1.2 µM -16% | [10]; at 3.7 µM -15% | [10]; at 11.0 µM 3% | [10]; at 33.0 µM -12% | [11]; at 1.2 µM -15% | [11]; at 3.7 µM -17% | [11]; at 11.0 µM -18% | [11]; at 33.0 µM -7% | [12]; [17] 34%
active: [1]; at 100.0 µM 91% | [2]; at 100.0 µM 73% | [3]; [18] 93% | [3]; at 50.0 µM 82.9% | [3]; at 100.0 µM 97% | [4]; [18] 99% | [4]; at 100.0 µM 85% | [5]; at 100.0 µM 97% | [6]; [18] 74% | [7]; at 100.0 µM 91% | [8]; [18] 76% | [9]; [18] 78% | [9]; at 50.0 µM 89.5% | [9]; at 100.0 µM 76% | [10]; at 100.0 µM 94% | [11]; at 100.0 µM 97% | [12]; [18] 87% | [12]; at 50.0 µM 85.7%

CCCCCCCCCC[Se]C#N
active: [2]; at 33.0 µM 76% | [2]; at 100.0 µM 97% | [14]; at 100.0 µM 95% | [3]; [18] 99% | [3]; at 50.0 µM 99.4% | [3]; at 100.0 µM 97% | [4]; [18] 99% | [4]; at 50.0 µM 99.6% | [4]; at 100.0 µM 77% | [5]; at 100.0 µM 99% | [6]; [18] 99% | [6]; at 50.0 µM 99.3% | [8]; [18] 99% | [8]; at 50.0 µM 97.3% | [9]; [18] 99% | [9]; at 50.0 µM 99.5% | [9]; at 100.0 µM 90% | [10]; at 100.0 µM 79% | [15]; at 100.0 µM 96% | [12]; [18] 99% | [12]; at 50.0 µM 99.3% | [16]; at 100.0 µM 98%
inactive: [13]; at 1.2 µM -4% | [13]; at 3.7 µM 2% | [13]; at 11.0 µM -3% | [13]; at 33.0 µM 6% | [13]; at 100.0 µM 48% | [2]; at 1.2 µM 4% | [2]; at 3.7 µM 6% | [2]; at 11.0 µM 23% | [14]; at 1.2 µM -2% | [14]; at 3.7 µM 0% | [14]; at 11.0 µM 0% | [14]; at 33.0 µM 16% | [3]; at 1.2 µM 2% | [3]; at 3.7 µM -38% | [3]; [17] 30% | [3]; at 11.0 µM 14% | [3]; at 33.0 µM 52% | [4]; at 1.2 µM 1% | [4]; at 3.7 µM 4% | [4]; [17] 30% | [4]; at 11.0 µM 6% | [4]; at 33.0 µM 19% | [5]; at 1.2 µM -1% | [5]; at 3.7 µM -2% | [5]; at 11.0 µM 4% | [5]; at 33.0 µM 31% | [6]; [17] 46% | [7]; at 1.2 µM -1% | [7]; at 3.7 µM 0% | [7]; at 11.0 µM -4% | [7]; at 33.0 µM -7% | [7]; at 100.0 µM -3% | [8]; [17] 15% | [9]; at 1.2 µM 0% | [9]; at 3.7 µM -2% | [9]; [17] 4% | [9]; at 11.0 µM -2% | [9]; at 33.0 µM 5% | [10]; at 1.2 µM -2% | [10]; at 3.7 µM 7% | [10]; at 11.0 µM -1% | [10]; at 33.0 µM -2% | [15]; at 1.2 µM -1% | [15]; at 3.7 µM 1% | [15]; at 11.0 µM 13% | [15]; at 33.0 µM 54% | [12]; [17] 51% | [16]; at 1.2 µM 4% | [16]; at 3.7 µM 6% | [16]; at 11.0 µM 18% | [16]; at 33.0 µM 63%

CC1=C(CO)C2=C(C)C3(CC3)[C@@](C)(O)C(=O)C2=C1
active: [3]; at 100.0 µM 79% | [15]; at 100.0 µM 78% | [16]; at 3.7 µM 82% | [16]; at 11.0 µM 90% | [16]; at 33.0 µM 93% | [16]; at 100.0 µM 94%
inactive: [13]; at 1.2 µM 0% | [13]; at 3.7 µM -1% | [13]; at 11.0 µM -1% | [13]; at 33.0 µM 0% | [13]; at 100.0 µM -13% | [2]; at 1.2 µM -2% | [2]; at 3.7 µM 0% | [2]; at 11.0 µM 0% | [2]; at 33.0 µM 2% | [2]; at 100.0 µM 0% | [14]; at 1.2 µM -2% | [14]; at 3.7 µM -1% | [14]; at 11.0 µM -1% | [14]; at 33.0 µM -1% | [14]; at 100.0 µM 0% | [3]; at 1.2 µM 1% | [3]; at 3.7 µM 3% | [3]; at 11.0 µM 13% | [3]; at 33.0 µM 42% | [3]; at 50.0 µM 14% | [4]; at 1.2 µM 0% | [4]; at 3.7 µM -1% | [4]; at 11.0 µM 1% | [4]; at 33.0 µM 19% | [4]; at 50.0 µM -0.75% | [4]; at 100.0 µM 66% | [5]; at 1.2 µM 0% | [5]; at 3.7 µM -2% | [5]; at 11.0 µM 5% | [5]; at 33.0 µM 19% | [5]; at 100.0 µM 59% | [6]; at 50.0 µM 43.9% | [7]; at 1.2 µM -7% | [7]; at 3.7 µM -6% | [7]; at 11.0 µM -13% | [7]; at 33.0 µM -11% | [7]; at 100.0 µM -2% | [8]; at 50.0 µM 18.3% | [9]; at 1.2 µM -4% | [9]; at 3.7 µM -5% | [9]; at 11.0 µM -8% | [9]; at 33.0 µM -14% | [9]; at 50.0 µM -40.2% | [9]; at 100.0 µM -13% | [11]; at 1.2 µM -1% | [11]; at 3.7 µM 0% | [11]; at 11.0 µM 1% | [11]; at 33.0 µM 3% | [11]; at 100.0 µM 8% | [15]; at 1.2 µM 4% | [15]; at 3.7 µM 11% | [15]; at 11.0 µM 29% | [15]; at 33.0 µM 55% | [12]; at 50.0 µM 0.3% | [16]; at 1.2 µM 44%
